A short description of assay [1]: NCI Yeast Anticancer Drug Screen. Data for the rad50 strain (AID 155).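 Further: 0% = growth of vehicle-only cultures of the same strain.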 Particulars: S. cerevisiae rad50 strain growth inhibition, hits give high values. Summed up: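 Yeast carrying a defined DNA repair defect were exposed to test compounds, and growth was compared with vehicle-treated controls to give percent inhibition.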
A short description of assay [2]: NCI Yeast Anticancer Drug Screen. Data for the mec2-1 strain (AID 157). The settings on record: S. cerevisiae mec2-1 strain, hits give high values. A digest of the protocol: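 Each compound was tested on mec2-1 yeast, a strain altered in DNA damage repair or cell cycle control. Growth inhibition is reported relative to vehicle.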
A short description of assay [3]: NCI Yeast Anticancer Drug Screen. Data for the sgs1 mgt1 strain (AID 161).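 Further: 0% = growth of cultures given vehicle only.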 The settings on record: S. cerevisiae sgs1 mgt1 strain, hits give high values. A digest of the protocol: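 Read-out: growth inhibition vs vehicle controls. Cells: mutant yeast strain deficient in DNA damage repair.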
Assay [4] is described as follows: NCI Yeast Anticancer Drug Screen. Data for the cln2 rad14 strain (AID 165).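 Further: 0% = growth equal to vehicle treated cultures.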 Particulars: S. cerevisiae cln2 rad14 strain, hits give high values. A digest of the protocol: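 Test compounds were added to cln2 rad14 yeast cultures; inhibition of growth was then determined by comparison with vehicle treatment.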
Assay [5] is described as follows: NCI Yeast Anticancer Drug Screen. Data for the bub3 strain (AID 167). The settings on record: S. cerevisiae bub3 mutant strain, hits give high values. A digest of the protocol: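 Compounds were applied to a genetically altered yeast strain carrying a cell-cycle control defect. Growth inhibition was scored against vehicle-treated controls.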
The nature of assay [6]: NCI Yeast Anticancer Drug Screen. Data for the mlh1 rad18 strain (AID 175). The settings on record: S. cerevisiae mlh1 rad18 strain growth inhibition, hits give high values. Summed up:
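Inhibition values reflect reduced growth of mutant yeast versus vehicle-treated controls following compound exposure; the mutations affect DNA damage repair.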

[7] abbreviates: at 5.0 µM (retest, dose inferred, filed as 0.5).
Where [8] appears, read: at 50.0 µM (retest, dose inferred, filed as 5.0).

The structures appear in SMILES notation. This is part of a sample that, as a whole, favours compounds with a hit. Of some 79,000 tested, about 15% had one in any assay. A number with no mark means an inactive call. Activity calls are given as the source filed them. No stated cut-off is given here; in the data, active means growth inhibition above about 70%; inactive means the rest.

As for `CC(=O)Nc1ccc(-c2nnc(SCC(=O)Nc3cccc(Cl)c3)o2)cc1`, the growth inhibition in assay [1] (setting [7]) was 14%; in assay [1] (setting [8]) it was 45%; in assay [1] (at 50.0 µM) it was 22.2%; in assay [2] (setting [7]) it was 1%; in assay [2] (setting [8]), 39%; in assay [2] (at 50.0 µM), 15.6%. In addition, the growth inhibition is 10% in assay [3] (setting [7]); 33% in assay [3] (setting [8]); 55.6% in assay [3] (at 50.0 µM); 15% in assay [4] (setting [7]); 49% in assay [4] (setting [8]); -33.8% in assay [4] (at 50.0 µM). The growth inhibition was 8% in assay [5] (setting [7]); 56% in assay [5] (setting [8]); 73.7% (active) in assay [5] (at 50.0 µM); 2% in assay [6] (setting [7]); 71% (active) in assay [6] (setting [8]); 28.7% in assay [6] (at 50.0 µM).
Turning to `CC(=O)N1CCCC2=C1CCCCCCCCCC2`, the growth inhibition is -7% in assay [1] (setting [7]); 4% in assay [1] (setting [8]); 49.4% in assay [1] (at 50.0 µM); -6% in assay [2] (setting [7]); -5% in assay [2] (setting [8]); 27.9% in assay [2] (at 50.0 µM). Also, the growth inhibition in assay [3] (setting [7]) is -3%; in assay [3] (setting [8]), 1%; in assay [3] (at 50.0 µM), 70.6% (active); in assay [4] (setting [7]) it was 3%; in assay [4] (setting [8]) it was -9%; in assay [4] (at 50.0 µM), 22.9%. Further, the growth inhibition in assay [5] (setting [7]) was -12%; in assay [5] (setting [8]), -21%; in assay [5] (at 50.0 µM), 29.2%; in assay [6] (setting [7]) it was -6%; in assay [6] (setting [8]) it was -2%; in assay [6] (at 50.0 µM) it was 13.8%.
Turning to `CC1(C)CNCC(C)(OCc2ccccc2)C(=O)NC(C)(C)CNCC(C)(OCc2ccccc2)C(=O)N1` (configuration not stated), the growth inhibition is -6% in assay [1] (setting [7]); -19% in assay [1] (setting [8]); -1.9% in assay [1] (at 50.0 µM); -15% in assay [2] (setting [7]); -8% in assay [2] (setting [8]); -3.4% in assay [2] (at 50.0 µM). Besides, the growth inhibition in assay [3] (setting [7]) is -8%; in assay [3] (setting [8]), 7%; in assay [3] (at 50.0 µM) it was -20.9%; in assay [4] (setting [7]) it was -15%; in assay [4] (setting [8]) it was -5%; in assay [4] (at 50.0 µM) it was 31.5%. For the same molecule, the growth inhibition in assay [5] (setting [7]) is -10%; in assay [5] (setting [8]), 3%; in assay [5] (at 50.0 µM), -68.2%; in assay [6] (setting [7]) it was -10%; in assay [6] (setting [8]), 6%; in assay [6] (at 50.0 µM), -10.4%.
Regarding `O=C(C[n+]1ccccc1)N=N/C(C(=O)Nc1c(Cl)c(O)c2ccccc2c1O)=C1/C(=O)Oc2cc(O)ccc2C1=O`, the growth inhibition in assay [1] (setting [7]) is 15%; in assay [1] (setting [8]), 98% (active); in assay [1] (at 50.0 µM) it was 97.3% (active); in assay [2] (setting [7]), 23%; in assay [2] (setting [8]) it was 98% (active); in assay [2] (at 50.0 µM), 95.8% (active). The growth inhibition is 19% in assay [3] (setting [7]); 98% (active) in assay [3] (setting [8]); 93% (active) in assay [3] (at 50.0 µM); -15% in assay [4] (setting [7]); 96% (active) in assay [4] (setting [8]); 68.5% in assay [4] (at 50.0 µM). The growth inhibition in assay [5] (setting [7]) is 24%; in assay [5] (setting [8]), 98% (active); in assay [5] (at 50.0 µM) it was 90.8% (active); in assay [6] (setting [7]), 27%; in assay [6] (setting [8]), 97% (active); in assay [6] (at 50.0 µM), 94.6% (active).
`CCN(CC)Cc1ccc(Nc2cc(C)nc(/N=C(\N)Nc3ccc(Cl)c(Cl)c3)n2)cc1`: the growth inhibition is 66% in assay [1] (setting [7]); 97% (active) in assay [1] (setting [8]); 97.3% (active) in assay [1] (at 50.0 µM); 55% in assay [2] (setting [7]); 98% (active) in assay [2] (setting [8]); 95.3% (active) in assay [2] (at 50.0 µM). Moreover, the growth inhibition in assay [3] (setting [7]) was 59%; in assay [3] (setting [8]) it was 98% (active); in assay [3] (at 50.0 µM), 98.1% (active); in assay [4] (setting [7]), 11%; in assay [4] (setting [8]) it was 97% (active); in assay [4] (at 50.0 µM) it was 82.5% (active). For the same molecule, the growth inhibition in assay [5] (setting [7]) is 7%; in assay [5] (setting [8]), 98% (active); in assay [5] (at 50.0 µM) it was 94.2% (active); in assay [6] (setting [7]), 55%; in assay [6] (setting [8]), 98% (active); in assay [6] (at 50.0 µM), 97.3% (active).
In the case of `O=C(Nc1ccc(NC(=O)Nc2cc(C(=O)Nc3ccc(C4=NCCN4)cc3)ccc2C(=O)Nc2ccc(C3=NCCN3)cc2)cc1)Nc1cc(C(=O)Nc2ccc(C3=NCCN3)cc2)ccc1C(=O)Nc1ccc(C2=NCCN2)cc1`, the growth inhibition in assay [1] (setting [7]) was 7%; in assay [1] (setting [8]) it was -4%; in assay [1] (at 50.0 µM) it was 95.5% (active); in assay [2] (setting [7]), 0%; in assay [2] (setting [8]), -6%; in assay [2] (at 50.0 µM), 94.5% (active). In addition, the growth inhibition in assay [3] (setting [7]) is 2%; in assay [3] (setting [8]) it was -3%; in assay [3] (at 50.0 µM), 95.9% (active); in assay [4] (setting [7]) it was -1%; in assay [4] (setting [8]), 1%; in assay [4] (at 50.0 µM), 95% (active). The growth inhibition is 2% in assay [5] (setting [7]); 16% in assay [5] (setting [8]); 97% (active) in assay [5] (at 50.0 µM); 7% in assay [6] (setting [7]); -2% in assay [6] (setting [8]); 96.5% (active) in assay [6] (at 50.0 µM).
Turning to `CSc1ccc(/C=C2\CNC/C(=C\c3ccc(SC)cc3)C2=O)cc1`, the growth inhibition in assay [1] (setting [7]) was 12%; in assay [1] (setting [8]), 18%; in assay [1] (at 50.0 µM) it was 47.4%; in assay [2] (setting [7]), 15%; in assay [2] (setting [8]), 19%; in assay [2] (at 50.0 µM), 55.2%. Further, the growth inhibition is 26% in assay [3] (setting [7]); 32% in assay [3] (setting [8]); 69.8% in assay [3] (at 50.0 µM); 23% in assay [4] (setting [7]); 29% in assay [4] (setting [8]); 46.9% in assay [4] (at 50.0 µM). For the same molecule, the growth inhibition in assay [5] (setting [7]) was 17%; in assay [5] (setting [8]) it was 23%; in assay [5] (at 50.0 µM) it was 35%; in assay [6] (setting [7]), 24%; in assay [6] (setting [8]), 33%; in assay [6] (at 50.0 µM) it was 71.6% (active).
For `Nc1nc(SCc2ccccc2)c2ncn(CCCl)c2n1`, the growth inhibition in assay [1] (setting [7]) is -3%; in assay [1] (setting [8]), 0%; in assay [1] (at 50.0 µM), 1.4%; in assay [2] (setting [7]), -4%; in assay [2] (setting [8]) it was 2%; in assay [2] (at 50.0 µM), 15.3%. Moreover, the growth inhibition was -9% in assay [3] (setting [7]); 1% in assay [3] (setting [8]); 17.6% in assay [3] (at 50.0 µM); -4% in assay [4] (setting [7]); -1% in assay [4] (setting [8]); 70.3% (active) in assay [4] (at 50.0 µM). Moreover, the growth inhibition was -2% in assay [5] (setting [7]); -7% in assay [5] (setting [8]); -2.15% in assay [5] (at 50.0 µM); -2% in assay [6] (setting [7]); 3% in assay [6] (setting [8]); 20.9% in assay [6] (at 50.0 µM).
In the case of `CC(=O)[O-].[Mn+3].[O-]c1ccc(Cl)cc1C=NCCN=Cc1cc(Cl)ccc1[O-]`, the growth inhibition in assay [1] (setting [7]) was -2%; in assay [1] (setting [8]) it was 92% (active); in assay [1] (at 50.0 µM), 98.8% (active); in assay [2] (setting [7]) it was -3%; in assay [2] (setting [8]) it was 66%; in assay [2] (at 50.0 µM) it was 98.5% (active). Further, the growth inhibition in assay [3] (setting [7]) was 6%; in assay [3] (setting [8]), 87% (active); in assay [3] (at 50.0 µM) it was 98.6% (active); in assay [4] (setting [7]) it was 8%; in assay [4] (setting [8]), 89% (active); in assay [4] (at 50.0 µM), 89.2% (active). In addition, the growth inhibition in assay [5] (setting [7]) was 16%; in assay [5] (setting [8]), 98% (active); in assay [5] (at 50.0 µM), 98.2% (active); in assay [6] (setting [7]) it was -1%; in assay [6] (setting [8]), 93% (active); in assay [6] (at 50.0 µM) it was 98.6% (active).

The record behind these values is PubChem BioAssay (NCI).
